Records with an inconclusive call do not appear. A call without a number means that no potency is given here. The source made the active and inactive calls. Unless noted, the call rests on the fitted dose curve; in most records, active means well fitted curve in the direction sought with a large enough effect in the repeat runs; inconclusive means weak or mixed curves; inactive means no such curve, though single readings can be large; an effect the other way counts as inactive or inconclusive.
Assays:
[1] = molecular target: Estrogen receptor (Homo sapiens) (UniProt P03372); assay: qHTS assay to identify small molecule antagonists of the estrogen receptor alpha (ER-alpha) signaling pathway (AID 743069; active means well fitted curve in the direction sought with a large enough effect in the signal ratio in the repeat runs, not every such curve was filed as active; the % refers to the signal ratio)
Method in brief: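 HEK293 cells stably carrying an ER-alpha-UAS-bla beta-lactamase reporter were pre-cultured overnight in 2% charcoal-stripped FBS medium. Test compounds in DMSO were added together with 17beta-estradiol for 18 hr at 37C. Read-out was fluorescence after 2 hr with LiveBLAzer B/G FRET substrate at room temperature.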

[2] = molecular target: Estrogen receptor (Homo sapiens) (UniProt P03372); assay: qHTS assay to identify small molecule agonists of the estrogen receptor alpha (ER-alpha) signaling pathway (AID 743075; calls by dose curve)
[3] = molecular target: Estrogen receptor (Homo sapiens) (UniProt P03372); assay: qHTS assay to identify small molecule agonists of the estrogen receptor alpha (ER-alpha) signaling pathway using the BG1 cell line (AID 743079); further: nearly all actives have a fitted effect of over 20% in size
[4] = qHTS assay to identify small molecule antagonists of the estrogen receptor alpha (ER-alpha) signaling pathway using the BG1 cell line (AID 743080; calls by dose curve; further: nearly all actives have a fitted effect of over 25% in size; further: potency means the concentration at half of the fitted maximal effect)
Method in brief: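 Antagonist mode: compounds in DMSO were pinned onto BG1-Luc-4E2 cells alongside 17beta-estradiol agonist, incubated 21.5 h, and ERE-driven luciferase measured with ONE-Glo. Cytotoxicity was multiplexed using CellTiter-Fluor fluorescence.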

[5] = qHTS assay to identify small molecule antagonists of the estrogen receptor alpha (ER-alpha) signaling pathway using the BG1 cell line - cell viability counter screen (AID 743081);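 further: compound given together with 17beta-estradiol as the ER stimulus; series mostly up to about 70 µM; nearly all actives have a fitted effect of over 45% in size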
[6] = qHTS assay to identify aromatase inhibitors - cell viability counter screen (AID 743084);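 further: cells stimulated with testosterone during compound exposure; nearly all actives have a fitted effect of over 55% in size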
[7] = molecular target: Aryl hydrocarbon receptor (Homo sapiens) (UniProt P35869); assay: qHTS assay to identify small molecule that activate the aryl hydrocarbon receptor (AhR) signaling pathway (AID 743085); further: nearly all actives have a fitted effect of over 15% in size; further: potency means the concentration at half of the fitted maximal effect;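 on activation: HG2L7.5c1 human HepG2 liver cells with stably integrated DRE-driven firefly reporter; series mostly up to about 70 µM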
Method in brief: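 HepG2 cells (HG2L7.5c1) stably carrying a firefly luciferase reporter driven by 20 dioxin responsive elements were exposed to compound for 24 h at 37C after a 5 h settling period; luminescence rise (ONE-Glo) indicated activation.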

[8] = qHTS assay to identify small molecule that activate the aryl hydrocarbon receptor (AhR) signaling pathway - cell viability counter screen (AID 743086);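 further: HepG2 liver cells carrying the AhR DRE luciferase reporter; series mostly up to about 70 µM; nearly all actives have a fitted effect of over 45% in size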
Method in brief: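 HepG2-AhR-luc (HG2L7.5c1) cells, 4000/well, were preincubated 5 h at 37C, exposed to compound in qHTS format for 24 hr at 37C, then given CellTiter-Fluor for 30 min; viability was read as fluorescence in the reporter wells.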

[9] = molecular target: Peroxisome proliferator-activated receptor gamma (Homo sapiens) (UniProt P37231); assay: qHTS assay to identify small molecule agonists of the peroxisome proliferator-activated receptor gamma (PPARg) signaling pathway (AID 743094; active means well fitted activation curve with a large enough effect in the signal ratio in the repeat runs, not every such curve was filed as active; the % refers to the signal ratio)
Method in brief: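 Beta-lactamase FRET fluorescence was the read-out after a 1 h room-temperature substrate step, following 17 h compound treatment at 37C of HEK293H cells expressing a UAS-driven bla reporter responsive to PPARg.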

[10] = qHTS assay for small molecule agonists of the antioxidant response element (ARE) signaling pathway (AID 743202; active means well fitted activation curve with a large enough effect in the signal ratio in the repeat runs, not every such curve was filed as active; the % refers to the signal ratio)
Method in brief: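 Read-out: LiveBLAzer B/G FRET substrate fluorescence after 2 h at room temperature, following 16 h compound treatment at 37 C of HepG2 cells carrying an ARE-driven beta-lactamase reporter.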

[11] = qHTS assay for small molecule agonists of the antioxidant response element (ARE) signaling pathway - cell viability counter screen (AID 743203; calls by dose curve; further: nearly all actives have a fitted effect of over 55% in size; further: potency means the concentration at half of the fitted maximal effect)
Method in brief: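 HepG2 cells carrying ARE-driven beta-lactamase; 2,000 cells/well; 5 hrs plating; compound pinned from DMSO; 16 hrs 37C/5% CO2; CellTiter-Glo added; 30 min RT; luminescence.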

[12] = qHTS assay for small molecule activators of the heat shock response signaling pathway - cell viability counter screen (AID 743209); further: nearly all actives have a fitted effect of over 50% in size; further: potency means the concentration at half of the fitted maximal effect
Method in brief: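 Luminescence from CellTiter-Glo, added after the beta-lactamase FRET read, gave the viability signal. Cells were HSE-bla HeLa treated with DMSO-dissolved compounds for 5 h at 37 C following overnight plating.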

[13] = qHTS assay for small molecule activators of the heat shock response signaling pathway (AID 743210; active means well fitted activation curve with a large enough effect in the signal ratio in the repeat runs, with a control signal flat, not every such curve was filed as active; the % refers to the signal ratio; further: series mostly up to about 63 µM)
Method in brief: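 HSE-bla HeLa cells (beta-lactamase reporter under heat shock response elements) were exposed to compounds for 5 h at 37 C, then loaded with LiveBLAzer B/G FRET substrate for 2.5 h at room temperature before fluorescence reading.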

[14] = test system: thyroid hormone receptor (rat, GH3 cells); assay: qHTS assay to identify small molecule agonists of the thyroid receptor (TR) signaling pathway (AID 743066; calls by dose curve)
[15] = molecular target: Aromatase (Homo sapiens) (UniProt P11511); assay: qHTS assay to identify aromatase inhibitors (AID 743083); further: nearly all actives have a fitted effect of over 55% in size; further: potency means the concentration at half of the fitted maximal effect
[16] = qHTS assay to identify small molecule antagonists of the peroxisome proliferator-activated receptor gamma (PPARg) signaling pathway - cell viability counter screen (AID 743194); further: nearly all actives have a fitted effect of over 55% in size; further: potency means the concentration at half of the fitted maximal effect
Method in brief: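 PPARg-UAS-bla HEK293H cells were plated, rested 5 h at 37 C, then treated with compounds plus rosiglitazone (50 nM final) for 17 h at 37 C; viability was then read by CellTiter-Glo luminescence after 30 min at room temperature.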

[17] = qHTS assay to identify small molecule antagonists of the estrogen receptor alpha (ER-alpha) signaling pathway - cell viability counter screen (AID 743074; calls by dose curve; further: nearly all actives have a fitted effect of over 45% in size)
[18] = qHTS assay to identify small molecule agonists of the peroxisome proliferator-activated receptor delta (PPARd) signaling pathway - cell viability counter screen (AID 743211); further: nearly all actives have a fitted effect of over 55% in size; further: potency means the concentration at half of the fitted maximal effect
Method in brief: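 PPARd-bla HEK293H cells (UAS-beta-lactamase reporter) were treated with compounds for 17 h at 37 C. Viability was then read in the same wells by CellTiter-Glo luminescence after 30 min at room temperature.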

[19] = molecular target: Peroxisome proliferator-activated receptor gamma (Homo sapiens) (UniProt P37231); assay: qHTS assay to identify small molecule antagonists of the peroxisome proliferator-activated receptor gamma (PPARg) signaling pathway (AID 743191; calls by dose curve; further: series mostly up to about 63 µM; nearly all actives have a fitted effect of over 30% in size)
Method in brief: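 GeneBLAzer PPARg UAS-bla HEK293H cells carrying a UAS-driven beta-lactamase reporter were plated at 3000 cells/well, preincubated 5 h at 37C, then given compound for 17 h at 37C; LiveBLAzer B/G FRET substrate was read after 1 h at room temperature.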

Aryl hydrocarbon receptor (Homo sapiens), sequence (P35869 whole entry, looked up): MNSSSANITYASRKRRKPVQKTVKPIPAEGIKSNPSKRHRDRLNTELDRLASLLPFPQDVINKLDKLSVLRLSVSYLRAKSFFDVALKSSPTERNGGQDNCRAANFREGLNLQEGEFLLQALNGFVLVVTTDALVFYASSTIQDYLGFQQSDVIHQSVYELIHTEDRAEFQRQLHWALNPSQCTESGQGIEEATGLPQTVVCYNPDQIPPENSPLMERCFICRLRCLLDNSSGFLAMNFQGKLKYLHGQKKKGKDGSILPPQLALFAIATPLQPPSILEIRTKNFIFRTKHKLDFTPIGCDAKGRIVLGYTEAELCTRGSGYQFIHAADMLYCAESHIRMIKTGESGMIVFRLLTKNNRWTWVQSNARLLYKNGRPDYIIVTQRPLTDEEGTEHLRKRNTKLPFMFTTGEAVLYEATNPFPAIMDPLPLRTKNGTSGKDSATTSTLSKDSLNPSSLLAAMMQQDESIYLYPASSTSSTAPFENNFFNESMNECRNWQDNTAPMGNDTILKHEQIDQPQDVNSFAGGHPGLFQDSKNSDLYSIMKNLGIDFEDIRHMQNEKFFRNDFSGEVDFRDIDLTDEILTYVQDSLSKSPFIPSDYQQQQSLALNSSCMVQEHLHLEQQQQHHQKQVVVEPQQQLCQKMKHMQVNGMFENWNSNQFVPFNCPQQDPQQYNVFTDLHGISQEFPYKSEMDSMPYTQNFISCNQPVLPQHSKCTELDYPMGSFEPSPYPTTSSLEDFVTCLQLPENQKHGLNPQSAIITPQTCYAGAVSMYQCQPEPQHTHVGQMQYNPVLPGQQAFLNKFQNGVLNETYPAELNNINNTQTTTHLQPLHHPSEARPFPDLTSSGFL
Estrogen receptor (Homo sapiens), sequence (P03372 whole entry, looked up): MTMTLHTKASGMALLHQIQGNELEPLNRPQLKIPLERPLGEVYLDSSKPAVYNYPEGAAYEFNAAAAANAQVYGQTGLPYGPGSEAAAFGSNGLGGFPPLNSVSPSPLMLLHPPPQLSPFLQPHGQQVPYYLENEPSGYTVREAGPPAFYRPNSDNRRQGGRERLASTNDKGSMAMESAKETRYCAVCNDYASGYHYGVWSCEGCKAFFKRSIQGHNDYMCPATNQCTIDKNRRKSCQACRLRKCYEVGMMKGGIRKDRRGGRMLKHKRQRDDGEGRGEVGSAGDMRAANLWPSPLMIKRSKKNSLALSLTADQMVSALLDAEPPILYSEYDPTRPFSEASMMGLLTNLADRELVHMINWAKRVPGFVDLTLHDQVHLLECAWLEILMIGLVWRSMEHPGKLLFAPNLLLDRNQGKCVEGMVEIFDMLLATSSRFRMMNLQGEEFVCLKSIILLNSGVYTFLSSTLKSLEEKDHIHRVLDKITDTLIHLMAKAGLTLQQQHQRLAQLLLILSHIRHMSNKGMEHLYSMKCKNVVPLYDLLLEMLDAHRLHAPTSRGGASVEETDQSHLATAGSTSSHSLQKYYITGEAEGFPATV
Aromatase (Homo sapiens), sequence (P11511 whole entry, looked up): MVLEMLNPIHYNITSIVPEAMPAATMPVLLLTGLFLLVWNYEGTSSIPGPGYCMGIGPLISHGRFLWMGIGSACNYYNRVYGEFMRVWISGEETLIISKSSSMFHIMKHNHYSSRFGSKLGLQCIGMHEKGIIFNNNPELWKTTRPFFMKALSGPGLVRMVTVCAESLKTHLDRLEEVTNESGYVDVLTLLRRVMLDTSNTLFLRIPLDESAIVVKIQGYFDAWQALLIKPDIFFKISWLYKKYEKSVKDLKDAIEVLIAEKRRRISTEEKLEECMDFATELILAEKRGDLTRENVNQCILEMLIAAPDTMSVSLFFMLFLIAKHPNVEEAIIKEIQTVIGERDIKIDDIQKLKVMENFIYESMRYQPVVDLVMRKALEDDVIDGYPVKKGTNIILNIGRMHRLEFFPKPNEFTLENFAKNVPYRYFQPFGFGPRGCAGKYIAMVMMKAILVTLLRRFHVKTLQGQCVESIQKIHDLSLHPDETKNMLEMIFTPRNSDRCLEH
Peroxisome proliferator-activated receptor gamma (Homo sapiens), sequence (P37231 whole entry, looked up): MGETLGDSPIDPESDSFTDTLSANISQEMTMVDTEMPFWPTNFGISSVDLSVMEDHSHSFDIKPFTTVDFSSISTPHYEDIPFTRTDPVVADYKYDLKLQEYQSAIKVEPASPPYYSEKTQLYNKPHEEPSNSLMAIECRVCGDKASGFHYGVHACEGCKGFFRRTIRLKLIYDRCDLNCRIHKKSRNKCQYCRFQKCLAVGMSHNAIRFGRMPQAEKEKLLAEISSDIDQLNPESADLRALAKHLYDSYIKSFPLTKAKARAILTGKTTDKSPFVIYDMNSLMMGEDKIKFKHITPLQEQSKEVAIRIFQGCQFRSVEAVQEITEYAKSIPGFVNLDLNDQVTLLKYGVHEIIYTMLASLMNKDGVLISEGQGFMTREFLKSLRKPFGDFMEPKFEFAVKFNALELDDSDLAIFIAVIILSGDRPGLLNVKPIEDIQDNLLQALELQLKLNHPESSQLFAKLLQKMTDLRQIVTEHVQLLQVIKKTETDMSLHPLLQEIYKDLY

With `Cc1c(C)c([N+](=O)[O-])c(C(C)(C)C)c([N+](=O)[O-])c1C` the Potency [1] was “inactive”, the Potency [2] was “inactive” and the Potency [3] was “inactive”. The Potency [4] was “inactive”, the Potency [5] was “inactive” and the Potency [6] was “inactive”. The Potency [7] was “inactive”, the Potency [8] was “inactive” and the Potency [9] was “inactive”. For the same compound, the Potency [10] was “inactive”, the Potency [11] was “inactive” and the Potency [12] was “inactive”. For the same compound, the Potency [13] was “inactive”.
In the case of `CNC(=O)c1ccccc1Sc1ccc2c(/C=C/c3ccccn3)n[nH]c2c1`, the outcome [14] is reported as “inactive”, the Potency [15] is reported as “inactive” and the Potency [7] is reported as 3.76 µM (active). The Potency [8] was “inactive”, the Potency [11] was “inactive” and the Potency [12] was “inactive”. The Potency [13] was “inactive”.
In the case of `CC(C)=CCNc1ncnc2c1ncn2[C@@H]1O[C@H](CO)[C@@H](O)[C@H]1O`, the Potency [16] is reported as 9.44 µM (active), the Potency [11] is reported as 5.96 µM (active) and the Potency [12] is reported as 13.3 µM (active).
With `COC1=C(OC)C(=O)C(CCCCCCCCCCO)=C(C)C1=O` the Potency [17] was “inactive”, the Potency [2] was “inactive” and the Potency [5] was “inactive”. The Potency [15] was 29.8 µM (active), the Potency [7] was “inactive” and the Potency [8] was “inactive”. For the same compound, the Potency [16] was “inactive”, the Potency [10] was “inactive” and the Potency [11] was “inactive”.
With `CCC(C)[O-].CCC(C)[O-].CCOC(=O)/C=C(/C)[O-].[Al+3]` the Potency [17] was “inactive”, the Potency [5] was “inactive” and the Potency [8] was “inactive”. The Potency [16] was “inactive”, the Potency [12] was “inactive” and the Potency [13] was “inactive”. For the same compound, the Potency [18] was “inactive”.
For `CCC(C)n1ncn(-c2ccc(N3CCN(c4ccc(OC[C@H]5CO[C@](Cn6cncn6)(c6ccc(Cl)cc6Cl)O5)cc4)CC3)cc2)c1=O` (stereo not given in full), the Potency [17] was “inactive”, the Potency [2] was “inactive” and the Potency [4] was 13.3 µM (active). For the same compound, the Potency [5] was “inactive”, the Potency [15] was “inactive” and the Potency [6] was “inactive”. The Potency [7] was “inactive”, the Potency [8] was “inactive” and the Potency [19] was “inactive”. For the same compound, the Potency [16] was “inactive”, the Potency [11] was “inactive” and the Potency [12] was “inactive”.
In the case of `Fc1ccc(C(c2ccc(F)cc2)N2CCNCC2)cc1`, the Potency [16] is reported as 26.6 µM (active), the Potency [11] is reported as 16.8 µM (active) and the Potency [12] is reported as 15 µM (active). For the same compound, the Potency [18] was 7.5 µM (active).

Source: PubChem BioAssay (Tox21)
